# Screening results deposited in PubChem BioAssay by National Center for Advancing Translational Sciences (NCATS).
# Pf Dd2 growth: Plasmodium falciparum Dd2 growth inhibition; Potency, µM (titrated, usually from 28.9 µM), without a hit: at the top dose activity, negative = inhibition, usual class: inhibitors; AID 1347417; hit rate 4.3% among 120,000; P. falciparum Dd2 growth, SYBR Green, 72 h; active = well fitted inhibition curve with a large enough effect;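 also: plate controls were DMSO vehicle for no effect and reference drug for full effect; nearly all actives have a fitted effect of over 65% in size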
#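 Infected erythrocytes (Dd2, 0.3% parasitemia, 2.5% hematocrit final) are added to compound in RPMI-1640/Albumax II medium, grown 72 h at 37C in low oxygen, then lysed with saponin/Triton-X containing SYBR Green and read by fluorescence.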
# The depositor's hits bear a star; i = inactive; [ ] = remark or other dose. The sample as a whole holds a higher share of hits than the screen did. Potency is read from the fitted curve at half-maximal effect.
SMILES,Pf Dd2 growth
CCCSc1nc2ccccc2c(=O)n1-c1ccccc1OC,-8.1%
CN1CCCCCCN(S(=O)(=O)c2cccc(F)c2)[C@H]2CCC[C@H]2C1=O,2.51µM*
CCOC(=O)N1CCN(Cc2nc3cc(NC(=O)c4cccc(C)c4)ccc3n2C(C)C)CC1,6.31µM*
CC(C)N1C[C@H](O)C[C@H]1c1nnc2n1CCN(C(=O)Cc1cccc(F)c1)C2,0.0%
CCCn1cc(S(=O)(=O)c2ccc(CC)cc2)c(=O)c2cc(F)c(N3CCN(C)CC3)cc21,7.08µM*
CC(C)n1cc2cc(C(=O)NCc3cnccn3)sc2c1,i
CC[C@H]1CN2CC[C@H]1C[C@@H]2CNC(=O)Nc1ccc(Br)cc1,-18.6%[44.1 µM]
COc1ccc(C(=O)N2CCC[C@H]2c2nc(-c3ccc(OC)c(OC)c3)no2)cc1,-4.4%
COCC(=O)N[C@@H]1CN(S(=O)(=O)Cc2ccccc2)CC[C@@H]1c1nc(C)no1,-11.8%[5.79 µM]
CS(=O)(=O)N1CCCC(C(=O)N2CCOCC2)CCNC(=O)CC1 (centres undefined),39.1%
CN(C)c1ccc(C(=O)N2CCN3C(=O)N(CC(N)=O)C(=O)[C@@H]3C2)cc1,-11.8%[44.1 µM]
C#C[C@H]1CN2CC[C@H]1C[C@@H]2COC(=O)Nc1ccc(OC(F)(F)F)cc1,11.2µM*
C#CCNC(=O)c1cc(-c2cccc(C(F)(F)F)c2)c2nncn2n1,14.1µM*
O=C(c1cc2ccc3cccnc3c2[nH]1)N1CCN(c2cccc(Cl)c2)CC1,i
CCc1ccccc1Nc1nn2c(=O)c3ccc(C(=O)Nc4cc(C)cc(C)c4)cc3nc2s1,-2.4%
COCCNC(=O)c1nc(-c2cccnc2)c2cnccn12,0.3%[44.1 µM]
C[C@@H]1C(=O)O[C@H]2[C@H]1CC[C@@]1(C)Cc3sc(NC(=O)COc4ccccc4)nc3[C@@H](C)[C@H]21,7.08µM*
Cc1ccc(-c2nc(-c3nnn4c3COC(c3ccc(Cl)cc3)C4)no2)s1 (centres undefined),i
CN1CCN(C(=O)C2(N(C)CCc3ccccc3)Cc3ccccc3C2)CC1,1µM*
COCCn1ncc(N2CCCC(CC(=O)N(C)Cc3cccnc3)C2)cc1=O (centres undefined),20.1%
COCCN1C(=O)c2cccn2CC1CNC(=O)c1ccoc1 (centres undefined),-11.6%
CN(CC1CCCCO1)C(=O)c1coc(COc2ccc3c(c2)OCO3)n1 (centres undefined),-15.0%
COc1cc(NC(=O)Cn2c(-c3cnccn3)nc(C)c(CCO)c2=O)cc(OC)c1,i
Cc1nccc(N2CCC3(CC2)CN(CCCN2CCC(N(C)C)C2)C(=O)O3)n1 (centres undefined),-11.6%
CC1=Nc2cc(C(=O)NC3CCCC3)ccc2Sc2ccc(Br)cc21,7.94µM*
SMILES,Pf Dd2 growth
CCn1cc(S(=O)(=O)N2CCCC(c3nn[nH]n3)C2)cn1 (centres undefined),19.4%
CC(C)(C)c1ccc(NC(=O)O[C@@H]2CO[C@H]3[C@@H]2OC[C@@H]3Nc2nccc(C(C)(C)C)n2)cc1,i
O=C(NCCc1ccccc1)N1CCC(OC2CCN(Cc3ccccc3)CC2)CC1,-7.5%
N#Cc1ccc(CN2CCC3(CC2)CC(=O)c2ccc(Cl)cc2O3)cc1,11.2µM*
Cc1nc(-c2ccccc2)cc([C@H]2CN3CC[C@H]2C[C@@H]3CNC(=O)N2CCOCC2)n1,i
O=C(C1CCCCC1)N1[C@H]2CC[C@@H]1c1cnc(-c3ccc(F)cc3)nc1C2,i
CC(=O)Nc1ccc(S(=O)(=O)N[C@H]2CO[C@H]3[C@@H]2OC[C@@H]3Nc2nccc(C(C)(C)C)n2)cc1,-9.0%
O=C(Cc1cccc(Cl)c1)NCc1c[nH]c2ncccc12,-19.1%[44.1 µM]
CC1CCCN(c2c(S(=O)(=O)c3ccccc3)cnc3ccc(Cl)cc23)C1 (centres undefined),-12.7%
CCOc1ccc(/C=C/c2nc3ccccc3n2S(=O)(=O)c2ccc(Br)cc2)cc1,11.2µM*
O=C(Cc1c[nH]c2ncc(-c3ccncc3)cc12)NCc1cccnc1,5.01µM*
Cc1ccccc1S(=O)(=O)N1CCCC(Cc2noc(-c3cnccn3)n2)C1 (centres undefined),21.6%
CN1CCN(C(=O)[C@@H]2CCC[C@@H](NC(=O)NC3CCCC3)CN(C)C(=O)C2)CC1,27.0%[44.1 µM]
O=C(NC1CCN(c2cc(-c3ccc(Cl)cc3)[nH]n2)CC1)c1ccc2c(c1)OCO2,i
Cc1ccc(C)c(NC(=O)N2CCCC(Cn3c(C4CC4)nc4cccnc43)C2)c1 (centres undefined),-4.7%
CN(C)c1ccc(CN2CC(Oc3ccc(F)c(F)c3)C2)cc1,-18.2%
CC(C)NC(=O)C1c2ccccc2C(=O)N(Cc2ccco2)C12CCCC2 (centres undefined),-20.9%
O=C(Cn1ccnc1)N1CCC(N2C(=O)C3(CCCC3)C2c2ccccc2)CC1 (centres undefined),-7.5%
COc1ccc(-c2cnc3[nH]cc(CC(=O)Nc4cccnc4)c3c2)cc1,i
CCOc1cccc(C2c3c(oc4ccc(F)cc4c3=O)C(=O)N2CCc2ccc(OC)cc2)c1 (centres undefined),2.0%
Cc1cc(Cl)ccc1S(=O)(=O)N1CCN(C2CCN(CCC(C)C)C2=O)CC1 (centres undefined),-28.3%
CN(CCc1cnn(C)c1)C(=O)c1coc(COc2cccc(C(F)(F)F)c2)n1,-16.0%
COc1ccc(OC)c(NC(=O)Cn2cc(S(=O)(=O)c3ccccc3)c(=O)c3cc(C)ccc32)c1,i
CCOC(=O)c1ccc(NC(=O)CSc2nnc3c4ccccc4n(CC)c3n2)cc1,7.4%
COCCCNC(=O)CCC[C@@H]1[C@H]2CCCN3CCC[C@@H](CN1C(=O)c1cccnc1)[C@@H]23,8.7%
SMILES,Pf Dd2 growth
CC(C)(C)c1coc([C@@H]2COCCN2Cc2cccc(C#N)c2)n1,i
COc1ccc(OC)c(S(=O)(=O)N2CCc3nn(CC4CC4)c(=O)n3CC2)c1,-7.7%
Cc1cccc(CN2CCN(Cc3nc(-c4cccs4)oc3C)CC2CCO)n1 (centres undefined),11.2µM*
COCC1CN(C)CC12CCN(C(=O)Cc1ccc(OC)c(Cl)c1)CC2 (centres undefined),i
O=C(CN1CCSc2ccccc21)N1CCN(c2ccc(F)cc2)CC1,2.5%
CC(C)NC(=O)CCC[C@@H]1[C@H]2CCCN3CCC[C@@H](CN1Cc1ccccc1)[C@@H]23,i
O=C(Nc1cccc(C(F)(F)F)c1)N[C@H]1[C@H](O)[C@@H](N2CCOCC2)[C@@H]2OC[C@H]1O2,15.0%[44.1 µM]
COc1ccc(CC(=O)N2CCC3(CC2)CC(O)CCO3)cc1Cl (centres undefined),-20.7%
O=C([C@@H]1C[C@H](F)CN1C(=O)c1cccc(Br)c1)N1CCCCC1,42.7%
Cc1cc(OCC(=O)c2ccc3c(c2)N(CC(=O)NCC2CC2)C(=O)CO3)ccc1Cl,-2.6%
CC(C)n1ccnc1CN1CCC2(CCCO2)CCC1=O (centres undefined),4.6%
COc1ccc(CN2C[C@H](O)C[C@H]2c2nc(-c3ccc(C)c(F)c3)no2)cc1,-6.1%[44.1 µM]
CC(C)=CCN1CC2(CCN(C(=O)c3cc(=O)[nH]c(=O)[nH]3)CC2)CC1=O,i
CN1CCCCCCN(S(=O)(=O)c2ccccc2)[C@H]2CCC[C@H]2C1=O,3.98µM*
CCc1cc(C(=O)NCc2ccc(F)cc2)no1,8.4%
